Activity calls are given as the source filed them. The calls were made as follows: active = hit-call score of the fitted dose curve at least 0.9, where 1 is the maximum; inactive = score below 0.9.
Assays:
[1] = ATG_E_Box_CIS: Attagene CIS-FACTORIAL HepG2 Assay for human Enhancer Box (E-box) (AID 2282936); details: HepG2 E-box cis-reporter transcription, actives raise or lower the signal
Procedure, shortened: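 DMSO served as negative control and baseline for bidirectional fitting. Human hepatoma HepG2 cells, transiently transfected with cis-reporter constructs, were dosed 24 h; reporter mRNA read by RT-PCR and capillary electrophoresis.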

[2] = ATG_M_61_CIS: Attagene CIS-FACTORIAL HepG2 Assay for M61 Transcription Factor (Internal Marker) (AID 2282937); details: HepG2 Attagene CIS-FACTORIAL M61 internal marker reporter; actives raise or lower the signal
Procedure, shortened: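 Background-control endpoint: HepG2 cells with cis-regulated reporter constructs, 24 h exposure, reporter mRNA detected via fluorescent primer extension and capillary electrophoresis; values from bidirectional fitting with DMSO baseline.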

[3] = ATG_M_19_CIS: Attagene CIS-FACTORIAL HepG2 Assay for M19 Transcription Factor (Internal Marker) (AID 2282939); details: HepG2 Attagene CIS-FACTORIAL M19 internal marker reporter; actives raise or lower the signal
Procedure, shortened: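 Transfect HepG2 with MRTU reporter library → dose chemical, 24 h → isolate total RNA, reverse-transcribe with oligo(dT) → PCR, 6-FAM label, HpaI cut (2 h, 37 C) → capillary electrophoresis. Bidirectional fit vs DMSO.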

[4] = ATG_ERE_CIS: Attagene CIS-FACTORIAL HepG2 Assay for Estrogen Response Element (ERE) (AID 2282940); details: HepG2 ERE cis-reporter, Attagene RNA transcript; actives raise or lower the signal
Procedure, shortened: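 Transient MRTU transfection of human HepG2; cis-element promoters; 24 h dosing; total RNA → RT (oligo dT) → PCR → 6-FAM primer extension → HpaI digest → CE fluorescence. Bidirectional fit, DMSO baseline.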

[5] = ATG_Ets_CIS: Attagene CIS-FACTORIAL HepG2 Assay for human Erythroblast Transformation Specific (ETS) (AID 2282941); details: HepG2 ETS cis-reporter transcription, actives raise or lower the signal
Procedure, shortened: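 HepG2 cells transiently transfected with cis-promoter reporter transcription units were dosed for 24 h; reporter mRNA was measured by RT-PCR, 6-FAM primer extension, HpaI digestion and capillary electrophoresis, with bidirectional fitting against DMSO baseline.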

[6] = biological target: Hepatocyte nuclear factor 3-beta (Homo sapiens) (UniProt Q9Y261); assay: ATG_FoxA2_CIS: Attagene CIS-FACTORIAL HepG2 Assay for human Forkhead box A2 (FOXA2) (AID 2282942); details: HepG2 cis-reporter transcription factor activity, 24 h; actives raise or lower the signal
Procedure, shortened: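 Measured: reporter mRNA induction or loss in HepG2 transiently carrying multiple cis-regulated reporter units, 24 h after dosing. Quantified by RT-PCR plus capillary electrophoresis, normalised to DMSO.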

[7] = ATG_FoxO_CIS: Attagene CIS-FACTORIAL HepG2 Assay for human Forkhead box O (FoxO) (AID 2282943); details: HepG2 Attagene cis-reporter, FoxO element, mRNA; actives raise or lower the signal
Procedure, shortened: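 HepG2, transient MRTU transfection (cis element, endogenous TFs). Dose 24 h. TriZol RNA → oligo(dT) RT → PCR → 6-FAM primer extension → HpaI cut → CE. Gain/loss vs DMSO.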

[8] = ATG_GLI_CIS: Attagene CIS-FACTORIAL HepG2 Assay for human Zinc Finger Protein GLI1 (AID 2282945); details: HepG2, Attagene cis-factorial reporter mRNA, GLI element; actives raise or lower the signal
Procedure, shortened: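 Bidirectional curve fits relative to DMSO, using reporter mRNA levels from RT-PCR plus capillary electrophoresis. Cells were HepG2 transiently carrying cis-regulated reporter constructs, harvested 24 h after dosing.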

[9] = biological target: Bile acid receptor (Homo sapiens) (UniProt Q96RI1); assay: ATG_IR1_CIS: Attagene CIS-FACTORIAL HepG2 Assay for human Nuclear Receptor Subfamily 1 Group H Member 4 (NR1H4), IR1 submotif (AID 2282946); details: IR1 reporter transcription, actives raise or lower the signal
Procedure, shortened: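 Cells (human HepG2) carry transiently transfected cis-promoter reporter transcription units. Compounds are incubated 24 h, total RNA is reverse-transcribed and amplified, and labelled fragments are resolved by capillary electrophoresis. Curves use DMSO as baseline.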

[10] = ATG_GRE_CIS: Attagene CIS-FACTORIAL HepG2 Assay for human Glucocorticoid Response Elements (GRE) (AID 2282947); details: HepG2 GRE cis-reporter, Attagene multiplex mRNA; actives raise or lower the signal
Procedure, shortened: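 Assay uses human hepatoma HepG2 cells transfected with cis-promoter reporter units, exposed 24 h. mRNA from reporters detected by RT-PCR plus capillary electrophoresis; DMSO serves as negative control and baseline.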

[11] = ATG_M_32_CIS: Attagene CIS-FACTORIAL HepG2 Assay for M32 Transcription Factor (Internal Marker) (AID 2282949); details: HepG2 Attagene cis-factorial M32 reporter, mRNA; actives raise or lower the signal;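 also: background control marker of the multiplexed CIS panel rather than a real target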
Procedure, shortened: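 Following 24 h chemical exposure of HepG2 cells transiently expressing cis-promoter reporter constructs, reporter transcript levels were determined by RT-PCR with fluorescent labelling and capillary electrophoresis, then fitted bidirectionally against DMSO.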

[12] = ATG_M_06_CIS: Attagene CIS-FACTORIAL HepG2 Assay for M06 Transcription Factor (Internal Marker) (AID 2282950); details: HepG2 Attagene CIS-FACTORIAL M06 internal marker reporter; actives raise or lower the signal
Procedure, shortened: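 Read-out is fluorescence of labelled reporter cDNA fragments resolved by capillary electrophoresis after RT-PCR. Cells: HepG2 carrying transfected cis-promoter reporter units, treated 24 h. Gain or loss of signal fitted relative to DMSO.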

[13] = biological target: Hypoxia-inducible factor 1-alpha (Homo sapiens) (UniProt Q16665); assay: ATG_HIF1a_CIS: Attagene CIS-FACTORIAL HepG2 Assay for human Hypoxia Inducible Factor 1 (HIF1A) (AID 2282951); details: HepG2 Attagene cis-factorial HIF1a reporter transcription; actives raise or lower the signal
Procedure, shortened: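 Dosed 24 h, transfected HepG2 cells yielded total RNA whose reporter transcripts were RT-PCR-amplified and sized by capillary electrophoresis using fluorescent labelling; DMSO defined baseline, with gain and loss of signal both fitted.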

[14] = biological target: Hepatocyte nuclear factor 6 (Homo sapiens) (UniProt Q9UBC0); assay: ATG_HNF6_CIS: Attagene CIS-FACTORIAL HepG2 Assay for human Hepatocyte Nuclear Factor 6 (HNF6) (AID 2282952); details: HepG2 Attagene cis-factorial HNF6 reporter transcription; actives raise or lower the signal
Procedure, shortened: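 HepG2, transient MRTU transfection (cis promoters); 24 h chemical exposure; total RNA → oligo(dT) RT → PCR → 6-FAM labelling → HpaI cut → CE; bidirectional fit vs DMSO.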

[15] = biological target: Heat shock factor protein 1 (Homo sapiens) (UniProt Q00613); assay: ATG_HSE_CIS: Attagene CIS-FACTORIAL HepG2 Assay for human Heat Shock Transcription Factor 1 (HSE) (AID 2282953); details: HepG2 HSE cis-reporter, Attagene RNA transcription; actives raise or lower the signal
Procedure, shortened: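 HepG2, transient MRTU transfection, cis-promoter reporters (endogenous TF activity). 24 h compound. RNA → oligo(dT) RT → PCR → 6-FAM primer extension → HpaI cut → CE. Bidirectional fit vs DMSO.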

[16] = ATG_MRE_CIS: Attagene CIS-FACTORIAL HepG2 Assay for human Metal Responsive Element (MRE) (AID 2282954); details: HepG2 MRE cis-reporter transcription, Attagene multiplex; actives raise or lower the signal
Procedure, shortened: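 After a 24 h chemical exposure, transiently transfected HepG2 cells yield RNA whose reporter sequences are amplified, FAM-labelled and sized by capillary electrophoresis. Curves are fitted bidirectionally relative to DMSO.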

[17] = ATG_ISRE_CIS: Attagene CIS-FACTORIAL HepG2 Assay for human Interferon Regulatory Factor 1 (IRF1) binding to an Interferon-Stimulated Response Element (ISRE) (AID 2282948); details: HepG2 ISRE cis-reporter (Attagene), mRNA transcription readout; actives raise or lower the signal
Procedure, shortened: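 HepG2 cells transiently transfected with multiplexed cis-promoter reporter units; after 24 h compound exposure, reporter mRNA quantified by RT-PCR, FAM labelling, HpaI digestion and capillary electrophoresis. Bidirectional fit versus DMSO baseline.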

[18] = ATG_PBREM_CIS: Attagene CIS-FACTORIAL HepG2 Assay for human Phenobarbital-responsive Enhancer Module (PBREM) (AID 2282955); details: HepG2 PBREM cis-reporter, Attagene multiplexed transcription; actives raise or lower the signal
Procedure, shortened: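 Transfected liver-derived HepG2 cells exposed 24 h; PBREM reporter transcript quantified via RT-PCR and capillary electrophoresis, with activity in either direction referenced to DMSO.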

[19] = ATG_GATA_CIS: Attagene CIS-FACTORIAL HepG2 Assay for human GATA Binding Protein (AID 2282944); details: HepG2 GATA cis-element reporter, Attagene multiplex mRNA; actives raise or lower the signal
Procedure, shortened: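 Transient MRTU transfection, HepG2, 24 h compound exposure. Total RNA → oligo(dT) RT → PCR → 6-FAM primer extension → HpaI cut → CE. Bidirectional fit vs DMSO.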

Measured: AC50

Chain of Hypoxia-inducible factor 1-alpha (Homo sapiens) (Q16665 whole entry, looked up): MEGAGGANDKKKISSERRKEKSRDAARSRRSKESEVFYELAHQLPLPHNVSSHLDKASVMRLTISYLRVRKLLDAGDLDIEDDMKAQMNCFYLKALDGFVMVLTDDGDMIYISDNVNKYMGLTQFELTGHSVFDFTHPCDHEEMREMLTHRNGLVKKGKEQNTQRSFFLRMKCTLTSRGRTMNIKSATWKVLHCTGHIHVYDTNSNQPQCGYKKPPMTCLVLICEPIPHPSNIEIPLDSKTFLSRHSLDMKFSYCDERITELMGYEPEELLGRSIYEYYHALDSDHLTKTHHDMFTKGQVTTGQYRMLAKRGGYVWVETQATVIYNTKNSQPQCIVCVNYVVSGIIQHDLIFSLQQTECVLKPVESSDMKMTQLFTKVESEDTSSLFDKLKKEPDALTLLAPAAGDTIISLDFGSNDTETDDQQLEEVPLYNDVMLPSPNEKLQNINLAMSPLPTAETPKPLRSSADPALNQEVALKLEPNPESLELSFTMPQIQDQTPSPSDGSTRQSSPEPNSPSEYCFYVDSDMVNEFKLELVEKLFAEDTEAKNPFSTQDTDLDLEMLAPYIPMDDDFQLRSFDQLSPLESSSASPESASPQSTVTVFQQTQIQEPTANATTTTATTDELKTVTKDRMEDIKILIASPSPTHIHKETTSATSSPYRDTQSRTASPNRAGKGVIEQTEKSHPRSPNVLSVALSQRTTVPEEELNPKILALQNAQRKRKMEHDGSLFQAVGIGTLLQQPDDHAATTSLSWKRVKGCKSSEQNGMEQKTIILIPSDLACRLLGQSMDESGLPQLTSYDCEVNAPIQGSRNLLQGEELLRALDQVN
Chain of Hepatocyte nuclear factor 3-beta (Homo sapiens) (Q9Y261 whole entry, looked up): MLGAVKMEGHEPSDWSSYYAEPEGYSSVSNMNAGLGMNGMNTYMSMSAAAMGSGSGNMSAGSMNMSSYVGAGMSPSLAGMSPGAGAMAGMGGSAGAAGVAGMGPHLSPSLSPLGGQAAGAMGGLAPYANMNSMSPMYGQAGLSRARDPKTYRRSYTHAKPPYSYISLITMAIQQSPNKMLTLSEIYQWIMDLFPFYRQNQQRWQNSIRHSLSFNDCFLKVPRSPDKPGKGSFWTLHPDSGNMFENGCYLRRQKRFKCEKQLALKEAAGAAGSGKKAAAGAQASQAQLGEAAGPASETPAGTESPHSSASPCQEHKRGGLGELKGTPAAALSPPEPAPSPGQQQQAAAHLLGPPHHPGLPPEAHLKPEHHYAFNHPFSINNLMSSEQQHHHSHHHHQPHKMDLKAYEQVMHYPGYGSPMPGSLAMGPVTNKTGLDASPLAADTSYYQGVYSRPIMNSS
Chain of Heat shock factor protein 1 (Homo sapiens) (Q00613 whole entry, looked up): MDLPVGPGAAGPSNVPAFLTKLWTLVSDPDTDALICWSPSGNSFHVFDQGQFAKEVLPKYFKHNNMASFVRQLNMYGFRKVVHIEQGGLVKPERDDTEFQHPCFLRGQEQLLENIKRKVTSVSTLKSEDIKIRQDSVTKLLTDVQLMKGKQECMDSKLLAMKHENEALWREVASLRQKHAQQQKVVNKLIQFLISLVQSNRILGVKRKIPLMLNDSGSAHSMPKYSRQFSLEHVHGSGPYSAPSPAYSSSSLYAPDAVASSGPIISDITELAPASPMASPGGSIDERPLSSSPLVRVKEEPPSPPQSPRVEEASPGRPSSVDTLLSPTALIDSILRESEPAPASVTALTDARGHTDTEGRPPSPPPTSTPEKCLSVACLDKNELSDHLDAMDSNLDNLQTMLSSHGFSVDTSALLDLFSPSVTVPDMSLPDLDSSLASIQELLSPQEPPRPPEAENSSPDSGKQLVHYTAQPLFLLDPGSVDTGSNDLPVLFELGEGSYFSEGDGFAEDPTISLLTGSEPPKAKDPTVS
Chain of Hepatocyte nuclear factor 6 (Homo sapiens) (Q9UBC0 whole entry, looked up): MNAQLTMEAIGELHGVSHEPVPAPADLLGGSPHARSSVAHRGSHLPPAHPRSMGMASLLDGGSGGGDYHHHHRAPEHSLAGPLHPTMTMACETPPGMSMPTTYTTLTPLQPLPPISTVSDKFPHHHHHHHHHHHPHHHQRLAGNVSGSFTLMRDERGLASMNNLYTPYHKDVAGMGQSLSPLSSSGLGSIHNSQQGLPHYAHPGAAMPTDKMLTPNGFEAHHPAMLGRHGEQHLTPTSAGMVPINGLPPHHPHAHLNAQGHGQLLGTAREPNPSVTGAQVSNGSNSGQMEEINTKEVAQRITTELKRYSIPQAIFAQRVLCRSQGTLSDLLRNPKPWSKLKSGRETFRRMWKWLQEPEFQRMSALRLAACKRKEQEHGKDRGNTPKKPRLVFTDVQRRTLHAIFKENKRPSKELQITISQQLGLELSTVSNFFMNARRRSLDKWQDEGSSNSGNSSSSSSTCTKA
Chain of Bile acid receptor (Homo sapiens) (Q96RI1 whole entry, looked up, the tested form may be a part): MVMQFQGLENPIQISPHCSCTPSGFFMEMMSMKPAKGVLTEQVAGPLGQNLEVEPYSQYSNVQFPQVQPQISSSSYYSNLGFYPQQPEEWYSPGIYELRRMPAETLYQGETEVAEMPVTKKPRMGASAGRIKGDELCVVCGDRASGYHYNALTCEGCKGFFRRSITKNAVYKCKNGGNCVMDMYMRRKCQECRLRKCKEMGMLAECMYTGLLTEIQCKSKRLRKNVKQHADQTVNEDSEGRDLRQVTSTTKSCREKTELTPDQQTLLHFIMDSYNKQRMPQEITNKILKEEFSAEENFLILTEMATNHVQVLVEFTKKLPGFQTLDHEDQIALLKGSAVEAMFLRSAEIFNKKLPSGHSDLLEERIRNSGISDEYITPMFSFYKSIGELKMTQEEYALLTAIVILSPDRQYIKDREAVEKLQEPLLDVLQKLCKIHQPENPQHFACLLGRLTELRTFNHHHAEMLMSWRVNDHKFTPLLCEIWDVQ

Cc1ccc2oc(CN(Cc3ccccc3)C(=O)Nc3c(F)cc(F)cc3F)c(-c3ccc(Cl)cc3)c2c1
not listed: [17] | [18] | [19]
inactive: all other assays above

O=C(O)c1ccccc1C(=O)OCc1ccccc1
not listed: [19]
inactive: all other assays above

O=C(O)Cc1cc(I)c(Oc2ccc(O)c(I)c2)c(I)c1
active: [15] 170 µM [middle of 4 runs] | [16] 80.5 µM [middle of 4 runs]
not listed: [4] | [13]
inactive: all other assays above

Cc1occc1C(=O)Nc1ccc(C(=O)N2CCC(F)(F)/C(=C\C(=O)N3CCC(N4CCCCC4)CC3)c3ccccc32)cc1
active: [1] 27.4 µM | [5] 55.9 µM | [6] 34.5 µM | [10] 57.8 µM | [14] 49.8 µM | [16] 23.7 µM
not listed: [15] | [17] | [19]
inactive: all other assays above

O=CCCCC=O
not listed: [17] | [19]
inactive: all other assays above

CCN(Cc1cccc(S(=O)(=O)O)c1)c1ccc(C(=C2C=CC(=[N+](CC)Cc3cccc(S(=O)(=O)O)c3)C=C2)c2ccccc2S(=O)(=O)[O-])cc1
not listed: [10] | [19]
inactive: all other assays above

O=C1O[C@H]([C@@H](O)CO)C(O)=C1O
not listed: [4] | [9] | [17] | [19]
inactive: all other assays above

c1ccc(C[n+]2cccc3ccccc32)cc1
active: [4] 74.1 µM
not listed: [17]
inactive: all other assays above

COc1cc(C(=O)NC2CCN(C)CC2)ccc1Nc1ncc2c(n1)N(C1CCCC1)CC(F)(F)C(=O)N2C
active: [5] 1.55 µM | [7] 3.63 µM | [10] 0.872 µM | [16] 2.37 µM
not listed: [17] | [19]
inactive: all other assays above

Cc1c2ccccc2c(C)c2c1ccc1ccccc12
active: [1] 8.32 µM | [3] 33.4 µM | [4] 3.55 µM | [9] 6.62 µM | [11] 55.3 µM
not listed: [17]
inactive: all other assays above

CCCCCCCCOC(=O)c1cc(O)c(O)c(O)c1
active: [13] 16.9 µM
not listed: [17] | [19]
inactive: all other assays above

CC(=O)N1CCN(c2ccc(OC[C@H]3CO[C@](Cn4ccnc4)(c4ccc(Cl)cc4Cl)O3)cc2)CC1
active: [1] 54.6 µM | [9] 48.5 µM | [15] 55.6 µM | [16] 33.9 µM
not listed: [13] | [17] | [19]
inactive: all other assays above

From PubChem BioAssay (EPA / NIEHS)
